Source: PubChem BioAssay AID924 (National Center for Advancing Translational Sciences (NCATS), 2007)
About 1,200 (0.92%) of roughly 130,000 compounds were called active. Roughly 3% stayed inconclusive and do not appear here. Many of the other results were omitted from the sample, so actives are more common in it than they were. Unmarked numbers belong to inactive results. The call rests on the fitted dose curve; in most records, active means well fitted cell-killing curve with a large enough effect; inconclusive means small, poorly fitted or top-dose-only effect; inactive means no such curve, though single readings can be large or run the other way.

Experiment: qHTS Screen for Compounds that Selectively Target Cancer Cells with p53 Mutations: Cytotoxicity of p53ts Cells at the Permissive Temperature; further: nearly all actives have a fitted effect of over 55% in size;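 on activity change, negative = cytotoxicity: 0% = DMSO and -100% = full killing by reference compound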
Conditions: H1299-p53A138V at 32C, ATP luminescence viability, 24 h; series mostly up to 46.1 µM; activity change, negative = cytotoxicity: at the top concentration
Procedure, shortened: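 H1299-p53 A138V cells (temperature-sensitive p53) exposed 24 h to up to 46 uM compound at 32C, where p53 is wild-type in conformation. Viability read as ATP luminescence and normalised to DMSO and 100 uM tamoxifen. AC50 fitted with the Hill equation.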
Potency means the concentration at half of the fitted maximal effect.

Compound | activity change, negative = cytotoxicity [%] | Potency
Cc1ccc(S(=O)(=O)/N=C(/Nc2ccccn2)c2ccc(Cl)cc2)cc1 | -19.2 | –
O=C(CCc1ccccc1)Nc1cccc(-c2nnc(-c3ccco3)o2)c1 | 7.35 | –
O=C(Nc1nnc(S(=O)(=O)N2CCCCCC2)s1)c1cccc(Br)c1 | 0.59 | –
CCOC(=O)c1cc2c(=O)n3ccccc3nc2n(CC2CCCO2)c1=NC(=O)c1ccccc1Br (configuration not stated) | 3.37 | –
O=C(Nc1cccnc1)c1noc2c1CCCCC2 | – | 12.6 µM (active)
COc1ccc(-c2noc(CSc3nnc(-c4ccccc4)n3-c3ccc(F)cc3)n2)c(OC)c1 | 24.7 | –
O=C(CSc1oc(-c2ccc(F)cc2)nc1S(=O)(=O)c1ccc(Br)cc1)NC1CCCCC1 | -3.41 | –
CCn1c(=O)c2cc(C(=O)NCCc3ccc(Cl)cc3)sc2c2ccccc21 | 4.45 | –
Cc1c(CNC(C)c2ccccc2)c(C(=O)O)c(C)n1Cc1c(F)cccc1Cl (configuration not stated) | 9.47 | –
CCc1ccc2oc(-c3ccc(NC(=O)c4cc5ccccc5o4)cc3)nc2c1 | -9.08 | –
COc1ccc(NC(=O)c2c(C)oc3c2CCCC3)cc1 | 0.617 | –
COc1ccc(-c2ccc(=O)n(CC(=O)Nc3ccc(Br)cc3F)n2)cc1 | -22.2 | –
CCc1ccccc1NC(=O)Cc1ccc(NC(=O)N2CCCCc3ccccc32)cc1 | -3.84 | –
COc1ccc(CNC(=O)CC2Oc3ccc(C)cc3NC2=O)cc1 (configuration not stated) | 9.45 | –
COc1ccc(CNC(=O)c2ccc(NC(=O)N3CC4CCCN4c4ccccc43)cc2)cc1 (configuration not stated) | -3.58 | –
COc1ccc(NC(=O)NC(C)c2c(-n3cccc3)sc(C)c2C)cc1OC (configuration not stated) | 21.5 | –
Cc1ccccc1Nc1nn2c(=O)c3ccc(C(=O)NCCc4ccc(Cl)cc4)cc3nc2s1 | – | 15.8 µM (active)
CCOC(=O)c1cc(-c2ccccc2)n(CCC(=O)Nc2ccccc2CC)c1C | 7.84 | –
Cn1c(=NC(=O)CSCC(=O)N2CCOCC2)sc2ccccc21 | -3.86 | –
COc1cccc(NC(=O)CSC2=Nc3ccccc3C3=NC(CC(=O)NC4CCCCC4)C(=O)N23)c1 (configuration not stated) | -4.48 | –
COc1cccc(CNC(=O)CSc2c3c(nc4cc(Cl)ccc24)CCCC3)c1 | 5.88 | –
CC1(C)CC(=O)c2cc(OCC(=O)NCC3CCCO3)ccc2O1 (configuration not stated) | -7.04 | –
C=CC(=O)c1ccc2ccccc2c1 | – | 12.6 µM (active)

Compound | activity change, negative = cytotoxicity [%] | Potency
CCOc1cc(C(=O)Nc2ncccn2)cc(OCC)c1OCC | -3.26 | –
COc1ccc(-c2nnc(SCC(=O)Nc3ccc(C(C)C)cc3)nc2-c2ccc(OC)c(OC)c2)cc1OC | 19.3 | –
CCOc1ccc(NC(=O)CSc2c3c(nc4ccccc24)CCCC3)cc1 | – | 22.4 µM (active)
O=C(c1ccc(Cl)cc1)n1nc(-c2cccnc2)nc1NCc1ccc(F)cc1 | 12.6 | –
CCC(=O)Oc1cccc(C(=O)Nc2ccc(-c3nnc(-c4ccco4)o3)cc2)c1 | -15.6 | –
Cc1ccc2oc(C(=O)Nc3ccc(S(=O)(=O)N4CCCCCC4)cc3)cc(=O)c2c1 | -1.14 | –
Cc1ccc(Cl)cc1NC(=O)Cc1ccc(-n2c(C)nc3cccnc32)cc1 | -1.95 | –
CCn1cc(C(=O)NCCc2ccccc2)c(=O)c2cc(S(=O)(=O)N3CCCCCC3)ccc21 | 15.6 | –
CCN(C(=O)Cn1c(=O)nc(-c2ccccc2)c2cc(Cl)ccc21)c1cccc(C)c1 | 13.2 | –
OCCCN1c2ccccc2Nc2nnc(-c3ccccc3)cc21 | – | 12.6 µM (active)
COC(=O)c1nc2ccccc2s1 | 3.09 | –
NC(=O)c1ccccc1NC(=O)c1ccccc1F | -1.7 | –
Cn1c(-c2ccco2)nc2cc3ccccc3cc21 | – | 1.26 µM (active)
COc1ccc(C(=O)Nc2onc3c2CCCC3)cc1 | – | 10 µM (active)
c1ccc(-c2nc(NCc3ccco3)c3ccccc3n2)cc1 | 1.53 | –
Cc1ccc(F)cc1NC(=O)c1cccc(N(C)C)c1 | -9.85 | –
Cc1ccccc1-n1c(C)cc(/C=C2\NC(=O)NC2=O)c1C | – | 15.8 µM (active)
Cc1cc(C)c2c(n1)nn1c(N3CCOCC3)cc(C)nc21 | 10.3 | –
Cc1cc(=O)c2cc(C(=O)Nc3cccc(C)c3C)ccc2[nH]1 | 1.75 | –
COC(=O)c1ccccc1NC(=O)Cn1c(=O)cc(C)c2c(C)nn(-c3cccc(Cl)c3C)c21 | 1.69 | –
Cc1nc(-c2ccc(NC(=O)c3cccs3)cc2)cs1 | – | 1.26 µM (active)
COc1ccc(C2CC(=O)N(Cc3ccccc3C)c3c2c(C)nn3-c2nc(C)cc(C)n2)c(OC)c1 (configuration not stated) | -0.383 | –
CCOc1ccc(N(Cc2ccccc2)C(=O)c2nc(S(C)(=O)=O)ncc2Cl)cc1 | – | 12.6 µM (active)

Compound | activity change, negative = cytotoxicity [%] | Potency
CC(C)c1ccc(NC(=O)CN(C)S(=O)(=O)c2ccc3c(c2)c(=O)n(C)c(=O)n3C)cc1 | -1.91 | –
Cn1c(=O)c(C(=O)Nc2ncccn2)c(O)c2ccccc21 | – | 12.6 µM (active)
CCOC(=O)N1CCc2c(sc(NCc3cccc(F)c3)c2C(=O)Nc2ccccc2OCC)C1 | 19.6 | –
O=C(O)CSCc1nc2ccccc2s1 | -0.888 | –
COc1ccc(C(CCN(Cc2ccc(OC)c(OC)c2)C(=O)CCl)c2ccccc2)cc1 (configuration not stated) | – | 5.01 µM (active)
CC1CCCN(c2nc3c(S(=O)(=O)c4ccc(C(C)C)cc4)nnn3c3ccsc23)C1 (configuration not stated) | 6.56 | –
CCOc1ccc(C(=O)Nc2ccncc2)cc1 | -20.1 | –
CCOC(=O)c1nnn(CC(=O)NC(=O)Nc2ccccc2F)c1C(=O)OCC | -0.4 | –
Cc1ccc(NC(=O)c2nc(S(=O)(=O)Cc3cccc(C)c3)ncc2Cl)cc1 | – | 17.8 µM (active)
CCOCCCNC(=O)c1ccc2nc(CCc3ccccc3)oc2c1 | -3.08 | –
COc1ccc(CNC(=O)c2ccc3c(O)c(S(=O)(=O)c4ccccc4)c(=O)[nH]c3c2)cc1 | 4.43 | –
O=C(O)c1ccc(NC(=O)c2cccs2)cc1 | -6.14 | –
CCOc1ccc(C(=O)Nc2ccc3nc4c(c(Nc5ccccc5OC)c3c2)CCCC4)cc1 | -14.2 | –
COc1ccc(-c2cc(-c3nc(-c4cc(OC)c(OC)c(OC)c4)no3)[nH]n2)c(OC)c1 | -4.57 | –
CCOc1ccc(C(=O)/C=C/c2cn(CC(O)CN3CCCCCC3)c3ccccc23)cc1 (configuration not stated) | -24.6 | –
O=C(Nc1ncccn1)c1cccs1 | -9.12 | –
Cc1ccc(NC(=O)c2cccc(N(C)C)c2)cc1NC(=O)c1ccc(O)cc1 | – | 12.6 µM (active)
Cc1ccccc1NC(=O)c1ccccc1 | -3.24 | –
CCc1ccc(NC(=O)c2cc(S(=O)(=O)N3CCCC(C)C3)cn2C)cc1 (configuration not stated) | -1.68 | –
Cc1ccc(-c2nc(S(=O)(=O)c3ccc(C)cc3)c(N3CCCCCC3)o2)cc1 | 8.12 | –
COC(=O)c1sc(NC(=O)c2csc3c2CCCC3)nc1C | -10.1 | –
